Several values for one entry are separate records, joined by “and”; a condition that tells them apart may be missing. Equal values may be shown once. Records with an inconclusive call do not appear. Activity calls are given as the source filed them. Unless noted, calls come from the whole dose curve; as a rule, active = well fitted curve in the direction sought with a large enough effect; inconclusive = small, poorly fitted or top-dose-only effect, or another doubt; inactive = no such curve, though single readings can be large; an effect the other way counts as inactive or inconclusive.
Assays:
[1] = qHTS assay for environmental chemicals that activate the Aryl hydrocarbon Receptor (AhR) signaling pathway (AID 651777); details: 1A2-DRE human hepatoma cells, luciferase, 24 h; stronger effect = higher value; note: % of control where 0% means no effect; nearly all actives have a fitted effect of over 15% in size
Summary of the method: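 Stable CYP1A2 promoter/DRE-luciferase human hepatoma line treated 24 hr; One-Glo luminescence, 30 min RT.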

[2] = target: Arylsulfatase A (Homo sapiens) (UniProt P15289); test: qHTS screen for enhancers of Arylsulfatase A (ASA1): LOPAC Validation Assay (AID 720538); details: ASA enzyme activity, LOPAC qHTS enhancer assay; series mostly up to 57.5 µM
Arylsulfatase A (Homo sapiens), sequence (P15289 whole entry, looked up): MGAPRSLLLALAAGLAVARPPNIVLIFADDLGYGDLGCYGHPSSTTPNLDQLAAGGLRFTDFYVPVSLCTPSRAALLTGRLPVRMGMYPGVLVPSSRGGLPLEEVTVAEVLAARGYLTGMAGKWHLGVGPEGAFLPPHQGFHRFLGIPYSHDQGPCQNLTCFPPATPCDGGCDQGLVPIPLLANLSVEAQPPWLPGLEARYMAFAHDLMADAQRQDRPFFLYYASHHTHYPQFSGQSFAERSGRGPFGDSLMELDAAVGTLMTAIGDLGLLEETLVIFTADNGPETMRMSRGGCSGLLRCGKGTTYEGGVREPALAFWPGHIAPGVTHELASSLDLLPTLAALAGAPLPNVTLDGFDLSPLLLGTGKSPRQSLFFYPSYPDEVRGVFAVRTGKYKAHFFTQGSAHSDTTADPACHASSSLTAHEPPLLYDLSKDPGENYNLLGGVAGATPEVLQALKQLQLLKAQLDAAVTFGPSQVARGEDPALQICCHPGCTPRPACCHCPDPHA
Summary of the method: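 Read-out: fluorescence at Ex=525/Em=598 nm after 1N NaOH final stop. Patient fibroblasts carrying ASA-I179S had 48h compound exposure, then 14h room-temperature pNCS hydrolysis (0.5mM final) in lysis buffer. Signal increase = enhanced activity.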

[3] = qHTS assay for small molecule agonists of the antioxidant response element (ARE) signaling pathway measured by Nrf2-dependant transcriptional activity (AID 720636; active = well fitted curve in the direction sought with a large enough effect in the repeat runs; an effect the other way counts as inactive or inconclusive;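 note: HepG2 cells with an ARE-driven luciferase reporter; % of control where 0% means no effect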); details: ARE-luc HepG2, Nrf2 luciferase reporter, 16 h; series mostly up to 92.4 µM
Summary of the method: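 Reporter gene assay, HepG2 ARE-luc: 16 hr compound, 37 C, 5% CO2; read-out luciferase luminescence.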

[4] = qHTS assay for small molecule agonists of the antioxidant response element (ARE) signaling pathway measured by Nrf2-dependant transcriptional activity - cell viability counter screen (AID 720653; active = well fitted curve in the direction sought with a large enough effect in the repeat runs; an effect the other way counts as inactive or inconclusive; note: % is set by controls: 0 for no effect and ±100 for the full control effect); details: ARE-bla HepG2 viability, CellTiter-Glo ATP luminescence, 16 h; max response: stronger effect = lower value
Summary of the method: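 ARE-bla HepG2 cells (2,000/well) rested 5 hrs at 37C/5% CO2, then exposed to compounds in DMSO for 16 hrs. Viability was read in the same wells as intracellular ATP by luminescence, 30 min at room temperature after reagent addition.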

[5] = target: T1, Hexokinase-4 (Homo sapiens) + Glucokinase regulatory protein (Homo sapiens) (UniProt P35557+Q14397); test: qHTS assay for inhibitors of recombinant human GCK-GKRP interaction: Diaphorase-coupled assay (AID 743205); details: G6PDH/diaphorase resorufin fluorescence; series mostly up to 57.5 µM
T1 sequence (P35557 whole entry, looked up): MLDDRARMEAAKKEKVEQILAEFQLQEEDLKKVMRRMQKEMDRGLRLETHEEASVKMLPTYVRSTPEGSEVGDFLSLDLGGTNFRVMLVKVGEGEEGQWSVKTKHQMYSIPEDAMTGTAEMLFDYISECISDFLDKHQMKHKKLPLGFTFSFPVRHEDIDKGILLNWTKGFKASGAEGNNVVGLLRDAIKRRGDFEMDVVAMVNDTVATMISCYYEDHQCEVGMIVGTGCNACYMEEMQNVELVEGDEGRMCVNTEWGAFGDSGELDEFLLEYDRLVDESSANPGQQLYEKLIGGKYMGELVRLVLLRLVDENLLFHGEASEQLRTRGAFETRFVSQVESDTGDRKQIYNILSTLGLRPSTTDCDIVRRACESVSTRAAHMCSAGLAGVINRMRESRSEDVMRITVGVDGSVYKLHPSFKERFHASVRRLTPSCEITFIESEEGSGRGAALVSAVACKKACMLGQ
T1 sequence (Q14397 whole entry, looked up): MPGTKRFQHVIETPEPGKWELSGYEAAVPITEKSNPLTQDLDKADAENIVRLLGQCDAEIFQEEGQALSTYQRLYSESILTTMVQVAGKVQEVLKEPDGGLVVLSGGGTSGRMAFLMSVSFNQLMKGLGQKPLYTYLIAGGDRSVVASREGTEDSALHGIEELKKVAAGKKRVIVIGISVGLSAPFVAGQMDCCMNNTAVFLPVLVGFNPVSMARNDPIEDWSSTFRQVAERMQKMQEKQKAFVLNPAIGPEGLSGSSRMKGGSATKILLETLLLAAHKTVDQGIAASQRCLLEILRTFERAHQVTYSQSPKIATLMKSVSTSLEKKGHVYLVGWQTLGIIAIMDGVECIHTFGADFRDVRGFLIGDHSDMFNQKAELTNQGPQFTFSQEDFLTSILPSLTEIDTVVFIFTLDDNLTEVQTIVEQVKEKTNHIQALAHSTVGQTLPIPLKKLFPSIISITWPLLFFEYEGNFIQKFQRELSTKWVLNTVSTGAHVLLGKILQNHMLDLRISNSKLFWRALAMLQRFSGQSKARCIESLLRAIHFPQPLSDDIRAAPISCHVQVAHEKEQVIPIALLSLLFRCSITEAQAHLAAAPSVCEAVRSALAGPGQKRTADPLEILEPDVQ
Summary of the method: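 Resorufin fluorescence (525/590 nm), read each minute over 30 min, reports GCK activity coupled via G6PDH and diaphorase. Reaction: 10 nM GST-GCK, 10 nM FLAG-GKRP, 5 mM glucose, 0.4 mM ATP, 0.15 mM NADP+, 0.1 mM resazurin.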

[6] = target: T1, Hexokinase-4 (Homo sapiens) + Glucokinase regulatory protein (Homo sapiens); test: qHTS assay for inhibitors of recombinant human GCK-GKRP interaction: ADP-Glo assay (AID 743206); details: ADP-Glo luminescence, 60 min, 0% = vehicle-only wells with enzyme present; series mostly up to 76.9 µM;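 note: plate controls were DMSO plus enzyme for no effect and no enzyme for full effect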
Summary of the method: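 Pin-transferred compounds meet a 15 nM GST-GCK/15 nM FLAG-GKRP/2 uM S6P mix (dispense concentrations). ATP is then added to 0.4 mM final with 5 mM glucose, and the reaction runs 60 min at room temperature. ADP is quantified luminescently.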

[7] = target: T1, Hexokinase-4 (Homo sapiens) + Glucokinase regulatory protein (Homo sapiens); test: qHTS assay for inhibitors of recombinant human GCK-GKRP interaction: HTRF assay (AID 743207); details: recombinant GCK-GKRP HTRF binding, 60 min, with sorbitol-6-phosphate; series mostly up to 57.5 µM;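 note: 0% = DMSO with GCK present and -100% = DMSO wells lacking GCK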
Summary of the method: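 HTRF read-out (ex 320 nm; 615/665 nm emission) after 60 min RT equilibration of 5 nM GST-GCK, 5 nM FLAG-GKRP, 2 uM S6P, compound and anti-FLAG/anti-GST detection antibodies; signal normalized between DMSO wells with and without GCK.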

[8] = target: Tumor necrosis factor (Homo sapiens) (UniProt P01375); test: qHTS assay to identify small molecules that stimulate Tumor Necrosis Factor-alpha (TNF-alpha) secretion (AID 651757; active = well fitted curve in the direction sought with a large enough effect in the signal ratio; the % refers to the signal ratio; note: 0% is about no effect); details: Human cells, HTRF 665/615 ratio; series mostly up to 92.2 µM
Tumor necrosis factor (Homo sapiens), sequence (P01375 whole entry, looked up): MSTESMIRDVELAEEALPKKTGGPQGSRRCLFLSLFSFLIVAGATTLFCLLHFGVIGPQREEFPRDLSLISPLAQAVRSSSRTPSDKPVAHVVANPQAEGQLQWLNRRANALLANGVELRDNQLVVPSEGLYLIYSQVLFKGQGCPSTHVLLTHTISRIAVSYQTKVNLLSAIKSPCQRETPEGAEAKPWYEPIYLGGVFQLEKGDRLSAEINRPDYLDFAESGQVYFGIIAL
Summary of the method: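 Using 3000 THP-1 cells per well, compounds and controls were applied for 17 hrs at 37 C. Detection followed with two labeled anti-TNF-alpha antibodies (cryptate donor, XL665 acceptor) for 3 hr at room temperature, measured by TR-FRET.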

[9] = qHTS for compounds that reverse cellular toxicity of Amyloid beta (A-beta) peptide in yeast: LOPAC Validation Assay (AID 720559); details: yeast expressing A-beta; series mostly up to 46.1 µM;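 note: plate controls were DMSO for no effect and equimolar ferric chloride plus clioquinol rescue for full effect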
Summary of the method: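 OD600 growth readout after 48 hr at 30 C; A-beta-toxic yeast plus pinned compounds in medium. Normalization: DMSO = negative, equimolar FeCl3 + clioquinol = positive.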

[10] = qHTS for Activators of Parkin Expression: LOPAC Validation Assay (NLuc Reporter) (AID 720572;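 note: 0% = DMSO and 100% = positive control compound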); details: Parkin promoter NanoLuc reporter cells, luminescence; series mostly up to 46.1 µM
Summary of the method: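 Cells harboring the Parkin-promoter coincidence reporter were treated for 24 h at seven concentrations. NLuc output was measured sequentially after the FLuc channel and scaled between DMSO and positive control values.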

[11] = qHTS for Activators of Parkin Expression: LOPAC Validation Assay (FLuc Reporter) (AID 720573;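 note: 0% = DMSO and 100% = positive control compounds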); details: Cell line, PRKN promoter firefly luciferase reporter, vehicle wells = 0, positive control = 100%; series mostly up to 46.1 µM
Summary of the method: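 FLuc luminescence read-out from a neuronal line expressing a Parkin-promoter-driven coincidence reporter. Cells treated 24 h at 37 C, 5% CO2 with compounds at 7 concentrations; signal increase normalized to DMSO and positive control.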

[12] = qHTS assay for small molecule antagonists of the retinoid-related orphan receptor gamma (ROR-gamma) signaling pathway - cell viability counter screen (AID 720652; active = well fitted curve in the direction sought with a large enough effect in the repeat runs; an effect the other way counts as inactive or inconclusive;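 note: CHO reporter cells with doxycycline-induced ROR-gamma expression; compound exposure lasted 16 hr before ATP read; % is set by controls: 0 for no effect and ±100 for the full control effect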); details: RORgamma reporter cell line viability counter screen; series mostly up to 92.2 µM
Summary of the method: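 ATP-based viability readout in the ROR-gamma reporter CHO cells after 16 hr compound exposure under doxycycline induction.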

[13] = qHTS assay for small molecule disruptors of the mitochondrial membrane potential - 5 hr assay (AID 651755; calls by dose curve; note: % is set by controls: 0 for no effect and ±100 for the full control effect; nearly all actives have a fitted effect of over 40% in size); details: JC-1-type ratio dye; series mostly up to 92.2 µM
Summary of the method: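 Seed HepG2 overnight, add compound, incubate 5 hr at 37C and 5% CO2, stain 30 min with Mito-MPS, then measure monomer (490/535 nm) and aggregate (540/590 nm) fluorescence.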

[14] = qHTS assay to identify small molecules that stimulate interleukin-8 (IL-8) secretion (AID 651758; active = well fitted activation curve with a large enough effect in the signal ratio; the % refers to the signal ratio; note: 0% is about no effect); details: HTRF ratio (665/615); series mostly up to 92.2 µM
Summary of the method: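 Quantitative HTS in THP-1 monocytic cells at 2000 cells per well, with 16 hrs compound incubation at 37 C. IL-8 in the medium was then quantified by HTRF immunoassay, read after 1-3 hrs at room temperature.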

[15] = qHTS for Inhibitors of Ubiquitin-specific Protease USP2a Using CHOP2 as the Reporter: K633 Counterscreen (AID 652168); details: No-enzyme DiUb K48 IQF substrate fluorescence interference, kinetic; series mostly up to 57.5 µM; note: % of control where 0% means no effect
Summary of the method: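 Detection-system control: fluorescence of K48-linked DiUb-4IQF substrate (100 nM as added) tracked over time, Ex 525/Em 598, with pinned compounds and no enzyme, in pH 8 Tris buffer containing beta-mercaptoethanol and 0.05% Chaps.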

[16] = qHTS for Inhibitors of Ubiquitin-specific Protease USP2a Using CHOP2 as the Reporter: Cytotox Assay (AID 652170); details: HCT116 viability, CellTiter-Glo luminescence, 72 h; series mostly up to 46.1 µM;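 note: HCT116 human colon cancer cells at 600 per well; plate controls were DMSO-treated cells for no effect and wells without cells for full effect; nearly all actives have a fitted effect of over 70% in size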
Summary of the method: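 Cytotoxicity read as ATP luminescence (CellTiter-Glo) after 72 hr compound treatment at 37 deg C. Cells: HCT116, 600/well in DMEM plus 10% FBS. Normalization between DMSO-treated cells and cell-free wells.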

[17] = target: Ubiquitin carboxyl-terminal hydrolase 2 (Homo sapiens) (UniProt O75604); test: qHTS for Inhibitors of Ubiquitin-specific Protease USP2a Using CHOP2 as the Reporter: K484 Substrate (AID 652173); details: USP2 cleavage of DiUb K48 IQF substrate, fluorescence; series mostly up to 57.5 µM;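 note: cleavage of internally quenched K48 di-ubiquitin substrate measured as rising fluorescence over time; nearly all actives have a fitted effect of over 70% in size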
Ubiquitin carboxyl-terminal hydrolase 2 (Homo sapiens), sequence (O75604 whole entry, looked up): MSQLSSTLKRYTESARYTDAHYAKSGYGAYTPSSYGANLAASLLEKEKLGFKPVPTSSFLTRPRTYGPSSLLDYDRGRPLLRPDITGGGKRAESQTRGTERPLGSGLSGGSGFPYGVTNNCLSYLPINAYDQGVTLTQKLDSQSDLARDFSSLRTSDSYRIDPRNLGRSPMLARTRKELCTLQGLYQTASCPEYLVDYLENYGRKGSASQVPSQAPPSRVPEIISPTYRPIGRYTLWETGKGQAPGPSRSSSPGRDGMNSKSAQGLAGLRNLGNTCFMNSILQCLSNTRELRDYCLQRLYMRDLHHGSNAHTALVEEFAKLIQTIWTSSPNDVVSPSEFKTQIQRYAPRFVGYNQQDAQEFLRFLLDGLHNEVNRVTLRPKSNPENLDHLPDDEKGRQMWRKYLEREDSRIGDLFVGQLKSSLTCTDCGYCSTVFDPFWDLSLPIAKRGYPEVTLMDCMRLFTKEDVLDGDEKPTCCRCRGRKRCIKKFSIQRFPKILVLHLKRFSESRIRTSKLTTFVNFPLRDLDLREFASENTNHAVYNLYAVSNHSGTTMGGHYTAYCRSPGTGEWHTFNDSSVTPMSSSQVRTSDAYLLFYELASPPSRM
Summary of the method: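 Kinetic fluorescence (Ex 525/Em 598) tracked cleavage of an internally quenched K48 di-ubiquitin substrate, added as a 100 nM solution. The enzyme was added as a 5 nM USP2 solution before compound pinning, with no-enzyme controls. Buffer: Tris pH 8, beta-mercaptoethanol, CHAPS.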

[18] = target: Nuclear receptor ROR-gamma (Homo sapiens) (UniProt P51449); test: qHTS assay for small molecule antagonists of the retinoid-related orphan receptor gamma (ROR-gamma) signaling pathway (AID 651802); details: ROR-gamma antagonist cell reporter assay; series mostly up to 92.2 µM;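 note: CHO cells with doxycycline-induced ROR-gamma expression; luciferase reporter luminescence driven by ROR response element; % is set by controls: 0 for no effect and ±100 for the full control effect; nearly all actives have a fitted effect of over 60% in size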
Nuclear receptor ROR-gamma (Homo sapiens), sequence (P51449 whole entry, looked up): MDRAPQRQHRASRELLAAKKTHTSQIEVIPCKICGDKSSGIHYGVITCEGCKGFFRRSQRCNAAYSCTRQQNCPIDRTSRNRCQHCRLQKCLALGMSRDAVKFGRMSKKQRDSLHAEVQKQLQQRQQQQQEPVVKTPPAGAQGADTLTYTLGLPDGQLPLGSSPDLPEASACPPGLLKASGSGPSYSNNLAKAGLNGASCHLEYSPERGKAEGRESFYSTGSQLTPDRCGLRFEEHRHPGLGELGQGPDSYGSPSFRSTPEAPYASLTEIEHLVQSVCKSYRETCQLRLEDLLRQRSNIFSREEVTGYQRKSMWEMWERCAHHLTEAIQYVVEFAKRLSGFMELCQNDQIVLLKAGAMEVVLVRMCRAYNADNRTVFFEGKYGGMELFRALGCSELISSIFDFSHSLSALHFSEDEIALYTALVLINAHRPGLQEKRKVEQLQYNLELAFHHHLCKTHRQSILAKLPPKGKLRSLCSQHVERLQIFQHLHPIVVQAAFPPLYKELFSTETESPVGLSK
Summary of the method: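 Doxycycline-induced reporter activity in engineered CHO cells (TET-inducible ROR, RORE-LUC) was measured by luminescence after 16hr compound exposure at 37C.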

CN(C)CCOC(C)(c1ccccc1)c1ccccn1 (stereo not given)
inactive: activation [1] -1.5% | Potency [2] | outcome [3] | max response [4] -11.9% | outcome [5] | outcome [6] | outcome [7]

C[C@]12C[C@H](O)[C@H]3[C@@H](CCC4=CC(=O)CC[C@@]43C)[C@@H]1CC[C@@H]2C(=O)CO
inactive: outcome [8] | activation [1] -0.656% and -0.0877% | Potency [2] | outcome [9] | Potency [10] | outcome [11] | outcome [3] | Potency [12] | max response [4] -15.9% and -13% | outcome [5] | outcome [7]

CN(C)CCC=C1c2ccccc2CCc2ccccc21
inactive: outcome [8] | activation [1] -1.66% and 0.429% | outcome [9] | Potency [10] | outcome [11] | outcome [5] | outcome [6] | outcome [7]

COC(=O)C1=C(C)NC(C)=C(C(=O)OC)C1c1ccccc1[N+](=O)[O-]
inactive: Potency [13] | outcome [14] | activation [1] 3.95% | Potency [2] | outcome [9] | max response [4] -20.5% | outcome [5] | outcome [7]

Nc1ccc(S(=O)(=O)Nc2nccs2)cc1
inactive: outcome [8] | activation [1] -0.168% | outcome [15] | outcome [16] | outcome [17] | outcome [3] | Potency [12] | max response [4] -8.72%

NCCNCCNCCNCCN
inactive: outcome [8] | activation [1] -0.491% and -2.35% | Potency [18] | outcome [3] | Potency [12] | max response [4] -13.9% and 10.9%

CC1=C(/C=C/C(C)=C/C=C/C(C)=C/C(=O)O)C(C)(C)CCC1
inactive: activation [1] 4.57% and 7.11% | Potency [2] | outcome [9] | Potency [10] | max response [4] -2.09% and 3.64% | outcome [5] | outcome [7]

Reference: PubChem BioAssay (NCATS)
